These results are taken from the supplement of paper PMC10849652.

What all share (test): log2 fold change, soluble protein after heating vs DMSO (PISA); higher = thermal stabilisation; K562 cells, 10 uM, 30 min; active = over 0.2 and 3.5 SD of the protein, either way, in both replicates (recomputed)
Compound in test [1]: CC[C@@H]1C(=O)N(C)c2cnc(Nc3ccc(C(=O)NC4CCN(C)CC4)cc3OC)nc2N1C1CCCC1
The essentials:
(§1)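 K562 cells (2×10^6 cells/mL) were treated with 10 μM compound for 30 min, and aliquots were heated for 3 min over 48°C-58°C. Pooled aliquots were extracted in PBS with 0.5% NP-40 at 4°C, and the supernatant after 21,000xg for 90 min was measured by TMTpro 16plex LC-MS/MS with channel sums equalised. Reported thermal stability, relative to control samples and from duplicates, is a log2 fold change.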

Compound in a further test: CC[C@@H]1C(=O)N(C)c2cnc(Nc3ccc(C(=O)N[C@H]4CC[C@H](N5CCN(CC6CC6)CC5)CC4)cc3OC)nc2N1C(C)C [volasertib]
Put shortly:
as §1

Compound in test [2]: CC[C@H](C)N1C=C(C2=C(C=C(C=C21)C3=CN=C(C=C3)N4CCNCC4)C(=O)NCC5=C(C=C(NC5=O)C)C)C
The essentials: as §1

Compound in a further test: CC[C@H](C)[C@@H](C(=O)N[C@@H]([C@@H](C)O)C(=O)N[C@@H](CC(C)C)C(=O)[C@]1(CO1)C)NC(=O)[C@H]([C@@H](C)CC)N(C)C(=O)C [epoxomicin]
The essentials:
as §1

Compound in test [3]: CCn1c(C(=O)N(C2CC2)C2CC2)cc2c3c(ncn3C)c(Nc3cc(C)n(C)n3)nc21
Put shortly: as §1

Compound in test [4]: CCn1cc(-c2ccnc3[nH]c(-c4cccc(CN(C)C)c4)cc23)c(-c2ccc(NC(=O)N(C)C)cc2)n1
The essentials:
as §1

Compound in test [5]: CN(C)CC(=O)Nc1ccc2[nH]c(=O)c3ccccc3c2c1
Put shortly: as §1

Compound in the next test: CN(CCOC1=CC=C(C=C1)C[C@H]2C(=O)NC(=O)S2)C3=CC=CC=N3 (racemic) [rosiglitazone]
Put shortly: as §1

Compound in test [6]: CN1C2=C(C3=C1C(=O)N(N=C3)CC4=CC(=CC=C4)N)SC(=C2)S(=O)C
Put shortly:
as §1

Compound in test [7]: CN1CCC(CNc2ccc3ncc(-c4cccc(OC(F)(F)F)c4)n3n2)CC1
Put shortly:
as §1

Targets with a hit are over-represented here; the source holds about 7,900 in all. About 0.6% of all pairs of compound and target were hits. A number with no mark means an inactive call.

Chain of UniProt P54803 (P54803 whole entry, looked up): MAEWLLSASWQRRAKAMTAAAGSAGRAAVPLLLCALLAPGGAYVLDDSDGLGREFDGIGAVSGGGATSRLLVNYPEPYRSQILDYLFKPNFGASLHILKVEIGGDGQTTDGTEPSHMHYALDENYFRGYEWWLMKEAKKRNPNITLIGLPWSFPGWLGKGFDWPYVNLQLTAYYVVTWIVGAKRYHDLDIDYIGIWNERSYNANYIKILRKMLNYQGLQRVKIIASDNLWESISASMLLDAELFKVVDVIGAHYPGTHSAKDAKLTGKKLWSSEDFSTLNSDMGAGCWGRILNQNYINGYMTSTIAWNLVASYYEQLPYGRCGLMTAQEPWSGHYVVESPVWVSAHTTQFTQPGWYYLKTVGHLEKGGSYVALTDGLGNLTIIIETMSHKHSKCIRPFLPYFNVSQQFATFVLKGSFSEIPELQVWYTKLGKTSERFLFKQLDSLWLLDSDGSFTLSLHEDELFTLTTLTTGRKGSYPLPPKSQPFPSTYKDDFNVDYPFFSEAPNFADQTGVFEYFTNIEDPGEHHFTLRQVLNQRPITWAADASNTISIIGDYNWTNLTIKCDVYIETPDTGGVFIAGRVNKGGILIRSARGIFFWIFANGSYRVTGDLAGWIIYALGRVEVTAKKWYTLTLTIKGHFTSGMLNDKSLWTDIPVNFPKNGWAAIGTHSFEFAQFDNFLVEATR
Chain of UniProt P29083 (P29083 whole entry, looked up): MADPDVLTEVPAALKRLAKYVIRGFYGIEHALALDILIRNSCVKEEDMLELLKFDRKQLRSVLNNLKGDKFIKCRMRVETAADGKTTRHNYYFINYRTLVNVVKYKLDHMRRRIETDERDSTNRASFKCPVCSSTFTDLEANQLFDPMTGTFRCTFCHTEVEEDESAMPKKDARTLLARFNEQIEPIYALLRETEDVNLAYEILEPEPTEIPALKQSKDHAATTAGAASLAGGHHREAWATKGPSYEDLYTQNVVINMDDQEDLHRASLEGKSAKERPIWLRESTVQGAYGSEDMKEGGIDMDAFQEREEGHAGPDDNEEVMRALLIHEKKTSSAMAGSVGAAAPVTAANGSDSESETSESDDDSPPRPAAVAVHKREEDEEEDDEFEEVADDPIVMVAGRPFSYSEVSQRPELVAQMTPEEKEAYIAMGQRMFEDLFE
Chain of UniProt O15228 (O15228 whole entry, looked up): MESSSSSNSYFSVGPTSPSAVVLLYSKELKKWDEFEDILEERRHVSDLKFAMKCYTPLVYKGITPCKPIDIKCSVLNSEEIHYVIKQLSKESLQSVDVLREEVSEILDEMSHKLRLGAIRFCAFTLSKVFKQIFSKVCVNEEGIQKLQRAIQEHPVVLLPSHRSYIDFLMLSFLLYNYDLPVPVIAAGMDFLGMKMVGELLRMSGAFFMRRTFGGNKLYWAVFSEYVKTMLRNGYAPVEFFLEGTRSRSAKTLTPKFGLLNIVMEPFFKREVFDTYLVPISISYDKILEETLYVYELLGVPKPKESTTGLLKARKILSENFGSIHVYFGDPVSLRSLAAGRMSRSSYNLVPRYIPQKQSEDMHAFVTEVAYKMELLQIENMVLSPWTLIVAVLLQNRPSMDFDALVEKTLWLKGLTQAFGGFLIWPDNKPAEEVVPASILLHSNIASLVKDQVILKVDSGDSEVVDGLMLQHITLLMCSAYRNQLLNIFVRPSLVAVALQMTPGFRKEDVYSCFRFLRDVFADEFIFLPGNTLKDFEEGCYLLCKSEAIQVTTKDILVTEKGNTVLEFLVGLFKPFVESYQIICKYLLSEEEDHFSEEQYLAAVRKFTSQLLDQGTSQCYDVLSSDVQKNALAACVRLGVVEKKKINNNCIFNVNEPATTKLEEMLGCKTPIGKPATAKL
Chain of UniProt Q9P2D3 (Q9P2D3 whole entry, looked up): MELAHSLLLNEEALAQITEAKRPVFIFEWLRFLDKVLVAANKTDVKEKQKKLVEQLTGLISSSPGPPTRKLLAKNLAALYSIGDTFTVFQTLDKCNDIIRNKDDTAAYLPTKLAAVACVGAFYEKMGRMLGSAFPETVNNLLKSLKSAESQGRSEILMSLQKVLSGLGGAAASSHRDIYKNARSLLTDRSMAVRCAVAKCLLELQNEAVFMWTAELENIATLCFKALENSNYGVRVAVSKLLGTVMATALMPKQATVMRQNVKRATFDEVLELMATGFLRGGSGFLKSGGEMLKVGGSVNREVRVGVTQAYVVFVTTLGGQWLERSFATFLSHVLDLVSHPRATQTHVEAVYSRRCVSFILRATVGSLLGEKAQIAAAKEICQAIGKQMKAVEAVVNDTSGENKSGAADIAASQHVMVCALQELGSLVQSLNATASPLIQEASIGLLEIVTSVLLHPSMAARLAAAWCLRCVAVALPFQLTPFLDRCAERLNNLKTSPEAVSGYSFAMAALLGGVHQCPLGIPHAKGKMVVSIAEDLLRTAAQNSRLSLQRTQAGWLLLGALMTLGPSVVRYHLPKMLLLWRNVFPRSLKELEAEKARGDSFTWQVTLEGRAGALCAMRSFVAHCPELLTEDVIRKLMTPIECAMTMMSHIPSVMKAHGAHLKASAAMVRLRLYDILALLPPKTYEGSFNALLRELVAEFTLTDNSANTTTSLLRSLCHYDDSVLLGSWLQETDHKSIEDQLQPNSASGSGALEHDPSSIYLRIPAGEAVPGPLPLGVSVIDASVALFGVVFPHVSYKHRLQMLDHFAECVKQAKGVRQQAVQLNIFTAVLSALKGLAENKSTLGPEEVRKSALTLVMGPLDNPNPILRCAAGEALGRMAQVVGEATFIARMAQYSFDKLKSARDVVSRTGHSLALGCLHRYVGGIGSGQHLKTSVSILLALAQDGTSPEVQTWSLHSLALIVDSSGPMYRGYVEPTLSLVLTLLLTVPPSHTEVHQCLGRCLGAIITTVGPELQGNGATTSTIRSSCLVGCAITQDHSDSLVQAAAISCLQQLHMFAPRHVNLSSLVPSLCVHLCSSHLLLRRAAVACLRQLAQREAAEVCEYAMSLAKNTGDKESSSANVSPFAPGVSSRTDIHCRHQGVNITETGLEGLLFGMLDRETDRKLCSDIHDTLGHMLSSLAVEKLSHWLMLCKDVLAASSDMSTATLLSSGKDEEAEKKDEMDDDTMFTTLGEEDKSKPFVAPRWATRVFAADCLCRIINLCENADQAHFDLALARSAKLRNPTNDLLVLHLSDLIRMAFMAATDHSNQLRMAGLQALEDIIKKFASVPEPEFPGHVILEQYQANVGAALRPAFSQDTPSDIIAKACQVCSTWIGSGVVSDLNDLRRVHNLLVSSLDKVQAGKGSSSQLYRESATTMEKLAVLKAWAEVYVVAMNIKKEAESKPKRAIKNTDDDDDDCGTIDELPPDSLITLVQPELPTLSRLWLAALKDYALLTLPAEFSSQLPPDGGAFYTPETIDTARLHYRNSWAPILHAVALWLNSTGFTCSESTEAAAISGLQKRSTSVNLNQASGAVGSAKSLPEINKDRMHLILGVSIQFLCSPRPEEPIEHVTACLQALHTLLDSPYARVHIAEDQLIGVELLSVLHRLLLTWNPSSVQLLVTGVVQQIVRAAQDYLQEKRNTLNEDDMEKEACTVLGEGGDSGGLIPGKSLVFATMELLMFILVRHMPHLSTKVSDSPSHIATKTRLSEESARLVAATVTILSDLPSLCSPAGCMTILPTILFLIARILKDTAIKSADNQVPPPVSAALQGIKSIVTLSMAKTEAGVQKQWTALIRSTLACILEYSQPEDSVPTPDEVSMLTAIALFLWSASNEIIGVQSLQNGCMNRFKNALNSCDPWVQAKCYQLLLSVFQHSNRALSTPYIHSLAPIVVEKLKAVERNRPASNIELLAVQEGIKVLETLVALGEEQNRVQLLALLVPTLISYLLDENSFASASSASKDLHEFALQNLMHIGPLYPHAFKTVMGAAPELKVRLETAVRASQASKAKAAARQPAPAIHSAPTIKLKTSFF
Chain of UniProt P0CL80 (P0CL80 whole entry, looked up): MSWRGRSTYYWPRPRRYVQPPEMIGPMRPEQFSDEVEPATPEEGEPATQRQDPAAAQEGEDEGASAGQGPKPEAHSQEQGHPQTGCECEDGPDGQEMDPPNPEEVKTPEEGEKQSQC
Chain of UniProt P09105 (P09105 whole entry, looked up): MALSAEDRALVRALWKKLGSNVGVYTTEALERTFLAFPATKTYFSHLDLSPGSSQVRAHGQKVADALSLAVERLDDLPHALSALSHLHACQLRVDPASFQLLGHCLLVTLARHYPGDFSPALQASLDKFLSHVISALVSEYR
Chain of UniProt P36915 (P36915 whole entry, looked up): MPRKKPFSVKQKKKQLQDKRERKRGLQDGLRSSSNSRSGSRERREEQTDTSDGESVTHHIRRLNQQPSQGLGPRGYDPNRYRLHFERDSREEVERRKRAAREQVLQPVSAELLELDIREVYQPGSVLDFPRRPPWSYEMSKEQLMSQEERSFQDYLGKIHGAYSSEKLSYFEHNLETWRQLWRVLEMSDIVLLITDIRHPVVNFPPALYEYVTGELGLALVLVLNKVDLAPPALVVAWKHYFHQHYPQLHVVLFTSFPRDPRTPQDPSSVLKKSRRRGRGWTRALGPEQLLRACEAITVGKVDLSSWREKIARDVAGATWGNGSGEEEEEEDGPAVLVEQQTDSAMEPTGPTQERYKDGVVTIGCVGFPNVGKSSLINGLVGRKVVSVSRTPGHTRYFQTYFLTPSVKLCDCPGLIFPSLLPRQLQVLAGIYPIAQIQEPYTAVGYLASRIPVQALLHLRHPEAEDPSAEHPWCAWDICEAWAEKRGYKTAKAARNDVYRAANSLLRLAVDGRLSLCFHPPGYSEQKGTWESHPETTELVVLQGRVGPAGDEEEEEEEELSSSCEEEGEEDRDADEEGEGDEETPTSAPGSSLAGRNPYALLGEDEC
Chain of UniProt P29084 (P29084 whole entry, looked up): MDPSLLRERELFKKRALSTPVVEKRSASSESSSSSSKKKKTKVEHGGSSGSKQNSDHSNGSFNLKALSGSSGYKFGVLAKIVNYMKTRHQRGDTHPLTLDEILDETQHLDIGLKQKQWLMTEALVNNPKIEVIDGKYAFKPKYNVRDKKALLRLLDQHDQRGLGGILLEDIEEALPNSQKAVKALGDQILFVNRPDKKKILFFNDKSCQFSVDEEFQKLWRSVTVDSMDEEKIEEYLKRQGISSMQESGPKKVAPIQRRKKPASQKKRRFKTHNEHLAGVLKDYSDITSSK

For GEMIN5 (UniProt Q8TEQ6), the log2 fold change in test [1] was -0.122; with volasertib, -0.438 (active); in test [2], 0.034; with epoxomicin it was -0.014; in test [3], -0.007; in test [4], 0.042. Besides, the log2 fold change in test [5] was 0.015; with rosiglitazone, 0.046; in test [6], 0.019; in test [7], -0.094.
Take HBQ1 (UniProt P09105): the log2 fold change in test [1] is 0.01; in the test with volasertib it was -0.014; in test [2], -0.005; with epoxomicin, 0.375 (active); in [3], 0.069; in test [4] it was -0.064. The log2 fold change in test [5] is 0.047; with rosiglitazone, 0.021; in test [6] it was -0.145; in test [7] it was 0.063.
For GNL1 (UniProt P36915), the log2 fold change is -0.095 in test [1]; -0.229 (active) with volasertib; 0.027 in [2]; 0.008 in the test with epoxomicin; -0.006 in test [3]; -0.1 in test [4]. Also, the log2 fold change in test [5] was 0.024; with rosiglitazone it was 0.01; in [6] it was -0.083; in test [7], -0.053.
Regarding H2AZ1 (UniProt P0C0S5), the log2 fold change in [1] is 0; with volasertib it was 0.065; in test [2], -0.084; in the test with epoxomicin it was -0.311; in test [3], 0.054; in test [4], 0.103. Also, the log2 fold change in [5] is -0.071; in the test with rosiglitazone, -0.052; in test [6], 0.435; in test [7], 0.026.
Regarding HIKESHI (UniProt Q53FT3), the log2 fold change in test [1] is -0.116; with volasertib it was -0.178; in [2] it was 0.022; with epoxomicin it was -0.013; in test [3], -0.015; in [4], 0.001. Besides, the log2 fold change in [5] is 0.008; in the test with rosiglitazone, 0.035; in [6], -0.018; in [7], 0.077.
Take GALC (UniProt P54803): the log2 fold change in test [1] is -0.275 (active); in the test with volasertib it was -0.959 (active); in test [2], -0.009; in the test with epoxomicin it was 0.042; in test [3], 0.012; in test [4] it was 0.096. Further, the log2 fold change in [5] is 0.01; in the test with rosiglitazone, -0.006; in test [6], -0.011; in [7], -0.403 (active).
With GTF2E1 (UniProt P29083), the log2 fold change was -0.267 in test [1]; -0.567 (active) with volasertib; 0.096 in test [2]; -0.015 in the test with epoxomicin; -0.062 in test [3]; 0.023 in [4]. Also, the log2 fold change was 0.072 in test [5], 0.033 with rosiglitazone, -0.034 in [6] and -0.084 in test [7].
Consider HDHD2 (UniProt Q9H0R4), for which the log2 fold change in test [1] is 0.011; with volasertib, 0.049; in [2] it was -0.007; with epoxomicin, 0.073; in test [3] it was -0.012; in test [4], -0.063. Moreover, the log2 fold change was 0.053 in test [5], 0.017 with rosiglitazone, -0.058 in test [6] and -0.096 in test [7].
Turning to GAGE12F (UniProt P0CL80), the log2 fold change was 0.037 in [1]; 0.069 in the test with volasertib; -0.033 in test [2]; 0.034 in the test with epoxomicin; -0.039 in [3]; -0.058 in test [4]. The log2 fold change in [5] was -0.095; with rosiglitazone, 0.002; in test [6], -0.049; in test [7], -0.234.
Regarding GNPAT (UniProt O15228), the log2 fold change is -0.065 in test [1]; -0.149 with volasertib; -0.02 in test [2]; 0.04 with epoxomicin; 0.044 in test [3]; -0.066 in test [4]. In addition, the log2 fold change in [5] was -0.027; in the test with rosiglitazone it was 0.066; in [6], -0.084; in [7], -0.354 (active).
On to HEATR5B (UniProt Q9P2D3), for which the log2 fold change in [1] is -0.053; in the test with volasertib it was -0.19; in [2] it was 0.083; with epoxomicin it was -0.058; in test [3], -0.041; in [4] it was 0.018. Besides, the log2 fold change is -0.009 in test [5], 0.003 in the test with rosiglitazone, -0.017 in test [6] and -0.015 in test [7].
As for GTF2E2 (UniProt P29084), the log2 fold change in test [1] was -0.11; with volasertib, -0.265 (active); in test [2], 0.105; in the test with epoxomicin, 0.099; in test [3] it was -0.036; in test [4] it was 0.001. The log2 fold change in [5] is 0.069; with rosiglitazone, 0.017; in test [6] it was 0.027; in test [7], -0.103.
With GTF2H3 (UniProt Q13889), the log2 fold change was 0.004 in test [1]; -0.122 in the test with volasertib; 0.066 in test [2]; -0.099 in the test with epoxomicin; -0.035 in [3]; 0.115 in test [4]. The log2 fold change in test [5] was 0.052; with rosiglitazone, -0.046; in test [6], 0.027; in test [7] it was -0.34 (active).
Turning to ICAM1 (UniProt P05362), the log2 fold change in [1] is 0.155; in the test with volasertib, 0.078; in test [2], -0.028; with epoxomicin, 0.008; in [3], -0.02; in test [4], 0.012. For the same target, the log2 fold change in [5] is -0.039; in the test with rosiglitazone, -0.002; in test [6], -0.073; in [7], 0.223 (active).
As for HEATR3 (UniProt Q7Z4Q2), the log2 fold change in test [1] was -0.308; in the test with volasertib it was -0.36 (active); in test [2] it was 0.033; with epoxomicin it was 0.039; in [3] it was -0.051; in [4] it was 0.276. The log2 fold change is 0.058 in test [5], 0.059 with rosiglitazone, 0.007 in test [6] and -0.34 in test [7].
